p53ts 39C kill – kills p53ts cells at the nonpermissive temperature | H1299-p53A138V viability at 39C, ATP luminescence, 24 h | Potency, µM (titrated, usually from 46.1 µM), without a hit: at the highest dose activity change, negative = cell killing, usual class: cytotoxic | 1.5% of 130,000 active; also: nearly all actives have a fitted effect of over 55% in size
p53ts 32C kill – kills p53ts cells at the permissive temperature. H1299-p53A138V at 32C, ATP luminescence viability, 24 h. Potency, µM (doses to about 46.1 µM), for the others: top-dose activity change, negative = cytotoxicity, usual class: cytotoxic. 0.93% of 130,000 active. AID 924;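 also: 0% = DMSO and -100% = full killing by reference compound; nearly all actives have a fitted effect of over 55% in size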
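ATP-content luminescence (ATPlite) read-out after 24 h compound exposure at 32C in H1299-p53A138V cells (600/well). Tested up to 46 uM. Normalized to DMSO (0%) and 100 uM tamoxifen (100% killing); Hill-fit AC50.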
Luciferase inh – inhibitors of firefly luciferase; 2.2% of 72,000 active; P08659; Potency, µM (series often up to 57.1 µM), inactives show top-dose activity change, negative = inhibition, hits mostly inhibitors; AID 411; purified firefly luciferase, luminescence, 8 min; also: nearly all actives have a fitted effect of over 40% in size
Target sequence (P08659 whole entry, looked up): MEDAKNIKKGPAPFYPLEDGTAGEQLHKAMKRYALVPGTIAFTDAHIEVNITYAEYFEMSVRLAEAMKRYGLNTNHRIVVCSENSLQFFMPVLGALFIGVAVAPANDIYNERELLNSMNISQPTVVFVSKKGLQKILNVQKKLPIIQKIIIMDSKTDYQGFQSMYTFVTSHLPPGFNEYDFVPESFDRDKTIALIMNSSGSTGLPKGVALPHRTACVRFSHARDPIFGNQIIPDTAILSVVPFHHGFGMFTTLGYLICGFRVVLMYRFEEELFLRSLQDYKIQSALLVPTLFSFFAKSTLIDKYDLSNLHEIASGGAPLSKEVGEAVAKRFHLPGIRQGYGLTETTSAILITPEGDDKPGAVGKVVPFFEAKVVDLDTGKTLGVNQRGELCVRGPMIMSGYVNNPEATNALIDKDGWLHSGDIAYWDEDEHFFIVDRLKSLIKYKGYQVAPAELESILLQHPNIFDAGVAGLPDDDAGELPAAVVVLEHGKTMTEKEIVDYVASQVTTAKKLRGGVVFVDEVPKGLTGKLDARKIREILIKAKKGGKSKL
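Inhibition of light generation by firefly luciferase from ATP and luciferin was profiled with concentration-response curves per sample, ATP held at 10 uM within the enzyme's linear range. Plates were read by luminescence after an 8-minute ambient incubation.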
* marks the source's active call; other numbers are inactive results; ? = inconclusive; . = not tested or not shown; [ ] = another dose, or the depositor's remark. Shown are actives, neighbours in structure and some others; about 2.6% of the full set was active somewhere. Calls follow the shape of the dose curve; as a rule, active = well fitted curve in the direction sought with a large enough effect; inconclusive = small, poorly fitted or top-dose-only effect, or another doubt; inactive = no such curve, though single readings can be large; an effect the other way counts as inactive or inconclusive. Unless noted, % is scaled to controls: 0 for no effect and ±100 for the full control effect; potency is read from the fitted curve at half-maximal effect.

SMILES	p53ts 39C kill	p53ts 32C kill	Luciferase inh
COc1ccc(Cl)cc1NC(=O)CCCn1c(C)c2cnn(-c3ccccc3)c(=O)c2c1C	-9%	-4%	.
Oc1c(CN2CCN(c3ccccn3)CC2)cc(Cl)c2cccnc12	-24%	3%	2%
COc1ccc(-n2nc(C(=O)NCCc3ccc(OC)c(OC)c3)c3c4ccccc4n(C)c3c2=O)cc1	?	5%	.
O=C(Cc1ccc(F)cc1)OCC(=O)c1cc2ccccc2o1	2%	2%	-44%
Cc1cccc(CS(=O)(=O)c2ncc(Cl)c(C(=O)NCc3ccccc3)n2)c1	5µM*	25µM*	.
CC(=O)Nc1ccc(C(=O)CSc2nnc(-c3ccccc3)n2-c2ccccc2)cc1	5%	-1%	.
O=C(Nc1cccc(-c2cn3ccccc3n2)c1)c1cnccn1	4%	-16%	4µM*
Cc1ccc(Cl)cc1NS(=O)(=O)c1ccc2oc(=O)c3ncn(C)c3c2c1	20µM*	?	.
CC(=O)c1cccc(NC(=O)CSc2nnc3ccc(-c4ccc(Cl)cc4)nn23)c1	?	14%	.
CCC(=O)/C=C1/Sc2ccccc2N1CC	8%	-12%	.
CCNc1ncc2ncc(=O)n(C)c2n1	3%	3%	2%[11.4 µM]
COc1ccc(C2CC(c3c(O)cc(C)oc3=O)=NCCS2)c(OC)c1 (centres undefined)	2.5µM*	4µM*	-14%
COc1c(-c2coc3cc4c(cc3c2=O)CC(OC(C)=O)C(C)(C)O4)ccc2c1C=CC(C)(C)O2 (centres undefined)	-2%	4%	.
FC(F)(F)c1cc(-c2ccco2)nc(NCc2cccs2)n1	20µM*	?	-1%
O=C1CCNc2cc3ccccc3cc21	16µM*	?	-11%
CN1C[C@H](c2ccccc2)C(O)([C@]2(c3ccccc3)CN(C)C[C@@H](c3ccccc3)C2=O)[C@H](c2ccccc2)C1 (some centres undefined)	-3%[9.22 µM]	-7%[9.22 µM]	0%[11.4 µM]
Cc1ccccc1NS(=O)(=O)c1ccc2[nH]c3c(c2c1)CCCCC3	25µM*	9%	.
COc1ccc(-c2cc(C(=O)Nc3cccnc3)no2)cc1OC	-18%	-2%	.
COc1ccc(NC(=O)C2=C(C)Nc3nc(SCc4ccc(C)cc4C)nn3C2c2cccc(OC)c2OC)cc1 (centres undefined)	-28%	3%	.
Fc1ccc(-c2nc(-c3cccs3)c(-c3cccs3)[nH]2)cc1	-12%	-8%	.
Cc1ccc(S(=O)(=O)n2nc(-c3ccco3)nc2NCc2ccc(N(C)C)cc2)cc1	-16%	-4%	.
Cc1nc2cc(CO)ccc2n1C	16%	3%	1%
Cc1noc(C)c1-c1ccc2ncnc(N(C)Cc3ccco3)c2c1	0%	2%	-2%[2.29 µM]
COc1cccc(-c2cc(N(C)Cc3ccco3)ncn2)c1	13µM*	?	-10%[2.29 µM]
CC(C)C(NC(=O)C1CCCCC1)C(=O)Nc1ccncc1 (centres undefined)	2%	8%	1%
SMILES	p53ts 39C kill	p53ts 32C kill	Luciferase inh
O=C(/C=C/c1cn(CC(O)CN2CCCCCC2)c2ccccc12)c1ccc(Br)cc1 (centres undefined)	?	-4%	.
CCN(CC)CCOC(=O)c1ccc(NC(=O)CSc2cc(=O)n(CC)c3ccccc23)cc1	10µM*	-3%	.
CCOC(=O)N1CCc2c(sc3c2C(=O)NC(c2ccc(N(C)C)cc2)N3)C1 (centres undefined)	-1%	-2%	.
CS(=O)(=O)c1ncc(Cl)c(C(=O)Nc2ccc(N3CCOCC3)cc2)n1	?	13µM*	-26%
CCc1nn(CC(=O)N2CCCCC2)c(=O)c2cc3sccc3n12	20%	7%	.
COc1ccc(C(=O)c2c(N)c(C(=O)Nc3cccc(OC)c3)c3ccccn23)cc1	13%	-6%	.
O=C(NC1=NC2CCCCC2N1)c1ccccc1 (centres undefined)	?	?	1.3µM*
COc1ccccc1Cc1nc2ccccc2nc1SCC(=O)Nc1ccc2c(c1)OCO2	6%	8%	.
CCOc1ccc(NC(=O)Nc2nnc(N3CCCCC3C)s2)cc1 (centres undefined)	-12%	-11%	.
O=c1oc2ccccc2cc1-c1cn2cc(Cc3cc(Cl)ccc3Cl)sc2n1	10%	-4%	.
CCOC(=O)CNC(=O)N1CCN(S(=O)(=O)c2ccc3c(ccn3C)c2)CC1	-10%	2%	.
COc1ccccc1/C=C/c1nc(C#N)c(N2CCN(c3ccccc3)CC2)o1	-16%	-3%	.
Cc1cccc(N(Cc2cc3ccccc3[nH]c2=O)C(=O)c2cccc(Cl)c2)c1	4%	10%	.
COc1cccc(Cn2c(=O)c(-c3ccccc3)nc3cnc(N4CCNCC4)nc32)c1	-19%	-4%	2%[11.4 µM]
CC(C)(C)c1ccc(S(=O)(=O)/C=C\C#N)cc1	20µM*	16µM*	-28%
COc1cccc(-c2nc(N3CCN(C)CC3)c3ccccc3n2)c1	-20%	-1%	2%[2.29 µM]
COc1ccc(C2CC(=O)Nc3cc4c(cc32)OCO4)c(OC)c1 (centres undefined)	-19%	7%	.
Cn1c(-c2ccc(Br)o2)nc2ccccc21	10µM*	7.9µM*	7.9µM*

From PubChem BioAssay
